Measured values as given in ChEMBL document CHEMBL3988442, “University of Dundee, Small-Polar-MMV Screening Library” (2021).

Tests used:
[1] = target: T1, Aspartate--tRNA(Asp/Asn) ligase (Mycobacterium tuberculosis (strain ATCC 25618 / H37Rv)) (UniProt P9WFW3); assay: Assay for Asp RNA synthetase-1 from Mycobacterium tuberculosis; type: functional; design: scale not given: direction of the effect not stated beside the values; conditions: 30 µM; note: in the data most compounds retested in dose-response had high values
T1 sequence (whole entry): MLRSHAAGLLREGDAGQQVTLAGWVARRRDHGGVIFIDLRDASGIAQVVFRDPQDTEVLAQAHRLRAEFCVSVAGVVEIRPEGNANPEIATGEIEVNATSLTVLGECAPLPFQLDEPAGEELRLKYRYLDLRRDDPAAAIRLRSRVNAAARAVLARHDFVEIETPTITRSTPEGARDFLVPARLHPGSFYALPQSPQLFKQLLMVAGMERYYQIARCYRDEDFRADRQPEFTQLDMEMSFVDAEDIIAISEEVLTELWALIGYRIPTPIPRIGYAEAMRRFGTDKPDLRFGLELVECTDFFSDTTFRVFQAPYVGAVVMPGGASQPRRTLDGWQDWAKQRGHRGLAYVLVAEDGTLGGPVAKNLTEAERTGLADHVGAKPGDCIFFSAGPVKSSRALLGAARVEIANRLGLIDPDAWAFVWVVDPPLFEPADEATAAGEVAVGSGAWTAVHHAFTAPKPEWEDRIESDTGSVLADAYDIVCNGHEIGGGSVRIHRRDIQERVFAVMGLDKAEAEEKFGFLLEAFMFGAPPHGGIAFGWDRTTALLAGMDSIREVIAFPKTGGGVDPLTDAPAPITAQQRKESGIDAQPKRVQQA

[2] = target: Shiga toxin 2 (Escherichia coli O157:H7) (UniProt P09385+P09386); assay: E. coli 0.157:H7 Shiga Toxin SOP - stx2 screening assay; type: functional; design: scale not given: direction of the effect not stated beside the values; conditions: 30 µM

| Compound | Percent Effect [1] [%] | Percent Effect [2] [%] |
| --- | --- | --- |
| CC1c2ncc(COc3cccnc3)n2CCN1C(=O)C1=CCCC1 (stereo unspecified) | -4.09 | -30.8 |
| O=C(NCC1CC1)C1CN(C(=O)c2cccs2)CC12CCOCC2 (stereo unspecified) | 5.88 | 0.242 |
| CC1=Nc2c(c(=O)[nH]n2C2CCCC2)C(c2cccc(O)c2)S1 (stereo unspecified) | 0.174 | 10.3 |
